Source: PubChem BioAssay (Tox21)
Records with an inconclusive call do not appear. Entries that show only a call come without a potency. Where a structure was tested more than once in an assay, its records may differ in their call. The source made the active and inactive calls. Unless noted, calls follow the shape of the dose curve; as a rule, active = well fitted curve in the direction sought with a large enough effect in the repeat runs; inconclusive = weak or mixed curves; inactive = no such curve, though single readings can be large; an effect the other way counts as inactive or inconclusive.

Key:
[1] = qHTS assay to identify small molecule antagonists of the estrogen related receptor (ERR) signaling pathway from Tox21 library - cell viability counter screen (AID 1224834); also: nearly all actives have a fitted effect of over 30% in size; also: potency is read from the fitted curve at half-maximal effect
Method in brief: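 Cytotoxicity of test substances is gauged in the same ERR cells used for the antagonist screen, after 17.5 h of compound treatment at 37 C, by CellTiter-Fluor fluorescence measured after 30 min.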

[2] = biological target: Luciferin 4-monooxygenase (Photinus pyralis) (UniProt P08659); experiment: qHTS assay to identify small molecule inhibitors of firefly luciferase (AID 1224835); also: nearly all actives have a fitted effect of over 25% in size; also: potency is read from the fitted curve at half-maximal effect
Luciferin 4-monooxygenase (Photinus pyralis), sequence (P08659 whole entry, looked up): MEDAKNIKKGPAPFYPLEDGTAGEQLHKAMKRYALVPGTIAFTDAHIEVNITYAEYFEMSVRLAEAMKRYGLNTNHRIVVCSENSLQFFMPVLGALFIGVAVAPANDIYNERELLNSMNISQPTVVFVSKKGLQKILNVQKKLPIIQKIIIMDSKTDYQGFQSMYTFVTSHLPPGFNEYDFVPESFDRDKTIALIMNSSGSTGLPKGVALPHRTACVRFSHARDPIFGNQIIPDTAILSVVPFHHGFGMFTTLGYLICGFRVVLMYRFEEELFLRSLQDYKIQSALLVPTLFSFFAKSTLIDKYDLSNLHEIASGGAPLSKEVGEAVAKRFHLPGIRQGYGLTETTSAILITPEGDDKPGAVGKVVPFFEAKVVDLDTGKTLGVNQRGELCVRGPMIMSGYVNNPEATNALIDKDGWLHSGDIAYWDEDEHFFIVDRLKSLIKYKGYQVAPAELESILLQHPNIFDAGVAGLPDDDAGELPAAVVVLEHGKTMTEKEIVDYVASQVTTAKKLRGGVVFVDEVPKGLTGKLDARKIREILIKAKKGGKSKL
Method in brief: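 Biochemical qHTS: compounds run as interplate titrations against purified firefly enzyme, with D-luciferin and ATP each at its KM concentration. Light output recorded by CCD imaging.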

[3] = qHTS assay to identify small molecule agonists of the constitutive androstane receptor (CAR) signaling pathway - cell viability counter screen (AID 1224836); also: nearly all actives have a fitted effect of over 45% in size; also: potency is read from the fitted curve at half-maximal effect; as to viability change, negative = cytotoxic: series mostly up to about 92 µM
Method in brief: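 HepG2-CYP2B6-hCAR, 2500 cells/well, 4 h pre-incubation; cpd 15 conc + PK11195 0.75 uM final; 23 h, 37 C/5% CO2; CellTiter-Fluor, fluorescence.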

[4] = qHTS assay to identify small molecule antagonists of the constitutive androstane receptor (CAR) signaling pathway - cell viability counter screen (AID 1224837); also: nearly all actives have a fitted effect of over 45% in size; also: potency is read from the fitted curve at half-maximal effect; as to activity change, negative = cytotoxicity: series mostly up to about 92 µM
Method in brief: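 Multiplexed cytotoxicity read-out for the CAR antagonist screen: double-stable HepG2-CYP2B6-hCAR cells co-treated with 50 nM CITCO (final) and compound over 15 concentrations, incubated 23 hr, then assessed by CellTiter-Fluor fluorescence.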

[5] = qHTS assay to identify small molecule antagonists of the estrogen related receptor signaling pathway with the pleiotropic PPARgamma coactivator (PGC) from Tox21 10K library - cell viability counter screen (AID 1224840; active = well fitted cell-killing curve with a large enough effect in the repeat runs, not every such curve was filed as active; also: nearly all actives have a fitted effect of over 40% in size)
Method in brief: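 Step one, plate 2,000 PGC/ERR cells per well; step two, incubate 6 h at 37 C/5% CO2; step three, pin-transfer compounds; step four, incubate 17.5 h; step five, add CellTiter-Fluor and read fluorescence after 30 min.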

[6] = qHTS assay to identify small molecule antagonists of the estrogen related receptor signaling pathway with the pleiotropic PPARgamma coactivator (PGC) from Tox21 10K library (AID 1224841; call rule not given here; also: series mostly up to about 92 µM; actives are mostly falling curves and most rising ones were filed inactive; nearly all actives have a fitted effect of over 50% in size)
Method in brief: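 Antagonism in this quantitative HTS is taken from loss of luciferase signal in PGC/ERR cells. Cells (2,000/well) are treated with compounds in DMSO after a 6 h settling period and read by One-Glo luminescence after 18 h.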

[7] = qHTS assay to identify small molecule agonists of the estrogen related receptor signaling pathway with the pleiotropic PPARgamma coactivator (PGC) from Tox21 10K library (AID 1224842); also: nearly all actives have a fitted effect of over 15% in size
Method in brief: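 PGC/ERR reporter cell line, 2,000 cells per well, incubated 6 h at 37 C before 23 nL compound in DMSO was added. After 18 h at 37 C, One-Glo luminescence read following 30 min at room temperature.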

[8] = biological target: Thyrotropin receptor (Homo sapiens) (UniProt P16473); experiment: qHTS assay to identify small molecule agonists of the thyroid stimulating hormone receptor (TSHR) signaling pathway (AID 1224843; calls by dose curve; also: nearly all actives have a fitted effect of over 45% in size)
Thyrotropin receptor (Homo sapiens), sequence (P16473 whole entry, looked up): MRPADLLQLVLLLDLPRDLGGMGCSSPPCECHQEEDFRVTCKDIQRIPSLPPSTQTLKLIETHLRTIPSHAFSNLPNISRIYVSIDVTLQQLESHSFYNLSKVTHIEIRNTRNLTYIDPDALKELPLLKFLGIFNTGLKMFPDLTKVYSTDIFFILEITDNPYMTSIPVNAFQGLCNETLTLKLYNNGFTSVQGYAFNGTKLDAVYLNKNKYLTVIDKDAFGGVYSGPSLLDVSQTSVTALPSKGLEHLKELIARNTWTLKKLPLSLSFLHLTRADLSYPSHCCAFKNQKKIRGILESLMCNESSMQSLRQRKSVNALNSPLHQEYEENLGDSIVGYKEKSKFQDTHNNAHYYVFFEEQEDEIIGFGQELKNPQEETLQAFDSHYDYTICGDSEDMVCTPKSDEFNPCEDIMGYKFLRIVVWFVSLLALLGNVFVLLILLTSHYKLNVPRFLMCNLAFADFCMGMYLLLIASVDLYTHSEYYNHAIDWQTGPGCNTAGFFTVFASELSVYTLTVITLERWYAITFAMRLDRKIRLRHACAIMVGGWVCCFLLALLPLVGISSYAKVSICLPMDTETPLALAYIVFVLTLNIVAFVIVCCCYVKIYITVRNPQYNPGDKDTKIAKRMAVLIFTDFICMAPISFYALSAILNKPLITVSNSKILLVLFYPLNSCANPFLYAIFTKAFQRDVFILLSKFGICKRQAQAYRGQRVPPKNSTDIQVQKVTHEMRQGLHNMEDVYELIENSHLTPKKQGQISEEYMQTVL
Method in brief: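 TSHR-HEK293 cells in agonist mode, 30 min room-temperature step, then cAMP measured by competitive HTRF (cAMP-d2 with anti-cAMP cryptate) after 1 h at room temperature. Tested at 15 concentrations in triplicate.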

[9] = biological target: Nuclear receptor subfamily 1 group I member 3 (Homo sapiens) (UniProt Q14994); experiment: qHTS assay to identify small molecule agonists of the constitutive androstane receptor (CAR) signaling pathway (AID 1224839);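 also: HepG2 cells stably carrying human CAR and a CYP2B6 luciferase reporter; series mostly up to about 92 µM; nearly all actives have a fitted effect of over 15% in size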
Nuclear receptor subfamily 1 group I member 3 (Homo sapiens), sequence (Q14994 whole entry, looked up): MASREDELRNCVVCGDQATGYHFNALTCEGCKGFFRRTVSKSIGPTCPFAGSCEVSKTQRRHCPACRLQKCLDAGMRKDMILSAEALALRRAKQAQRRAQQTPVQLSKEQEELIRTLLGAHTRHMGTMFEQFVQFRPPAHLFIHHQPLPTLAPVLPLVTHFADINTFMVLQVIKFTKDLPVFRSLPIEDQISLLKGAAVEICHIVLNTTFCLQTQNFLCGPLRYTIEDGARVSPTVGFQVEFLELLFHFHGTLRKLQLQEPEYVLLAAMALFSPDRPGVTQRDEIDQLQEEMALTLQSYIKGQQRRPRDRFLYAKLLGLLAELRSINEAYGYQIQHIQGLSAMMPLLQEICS
Method in brief: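 HepG2-CYP2B6-hCAR cells, 2500/well, 4 h pre-incubation; compounds 15 conc.; PK11195 0.75 uM final; 24 h, 37 C/5% CO2; ONE-Glo luciferase read.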

[10] = biological target: Nuclear receptor subfamily 1 group I member 3 (Homo sapiens) (UniProt Q14994); experiment: qHTS assay to identify small molecule antagonists of the constitutive androstane receptor (CAR) signaling pathway (AID 1224838); also: nearly all actives have a fitted effect of over 40% in size
Method in brief: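 Compounds were titrated across 15 concentrations onto HepG2 cells double-stably expressing hCAR and a CYP2B6-2.2kb reporter, together with 50 nM CITCO (final). After 24 h at 37 C, luciferase activity was measured by luminescence.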

In the case of `CCCCC(CC)COS(=O)(=O)O` (stereo not given), the Potency [1] is reported as “inactive”, the Potency [2] is reported as “inactive” and the Potency [3] is reported as “inactive”. The Potency [4] was “inactive”, the Potency [5] was “inactive” and the Potency [6] was “inactive”. For the same compound, the Potency [7] was “inactive” and the Potency [8] was “inactive”.
With `CC[C@H]1OC(=O)[C@H](C)[C@@H](O[C@H]2C[C@@](C)(OC)[C@@H](O)[C@H](C)O2)[C@H](C)[C@@H](O[C@@H]2O[C@H](C)C[C@H](N(C)C)[C@H]2O)[C@](C)(O)C[C@@H](C)/C(=N\OCOCCOC)[C@H](C)[C@@H](O)[C@]1(C)O` the Potency [1] was 14.3 µM (active), the Potency [2] was “inactive” and the Potency [3] was 25.5 µM (active). For the same compound, the Potency [4] was 14.3 µM (active), the Potency [5] was “inactive” and the Potency [6] was “inactive”. For the same compound, the Potency [7] was “inactive” and the Potency [8] was “inactive”.
With `CC(=O)OCCC(C)CC(C)(C)C` (stereo not given) the Potency [1] was “inactive”, the Potency [2] was “inactive” and the Potency [3] was “inactive”. For the same compound, the Potency [4] was “inactive”, the Potency [9] was “inactive” and the Potency [5] was “inactive”. For the same compound, the Potency [6] was “inactive”, the Potency [7] was “inactive” and the Potency [8] was “inactive”.
With `c1ccc2sc(SSc3nc4ccccc4s3)nc2c1` the viability change, negative = cytotoxic [1] was 0.18% [at 19 µM] (inactive), the Potency [2] was 10.7 µM (active) and the viability change, negative = cytotoxic [3] was 1.07% [at 19 µM] (inactive). The activity change, negative = cytotoxicity [4] was 11.8% [at 19 µM] (inactive), the activity, negative = inhibition [10] was 80.4% [at 19 µM] (inactive) and the viability change, negative = cytotoxic [5] was 10.2% [at 19 µM] (inactive). For the same compound, the activation [8] was -4.06% [at 19 µM] (inactive).
With `COc1cc(S(=O)(=O)Nc2ccccc2)c(OC)cc1N` the Potency [1] was “inactive”, the Potency [2] was “inactive” and the Potency [3] was “inactive”. For the same compound, the Potency [4] was “inactive”, the Potency [10] was “inactive” and the Potency [5] was “inactive”. For the same compound, the Potency [8] was “inactive”.
In the case of `Cc1cc(CCCOc2c(C)cc(-c3noc(C(F)(F)F)n3)cc2C)on1`, the Potency [1] is reported as “inactive”, the Potency [2] is reported as “inactive” and the Potency [3] is reported as “inactive”. The Potency [4] was “inactive”, the Potency [10] was “inactive” and the Potency [5] was “inactive”. For the same compound, the Potency [8] was “inactive”.
For `CCCCCCC(O)CCOC(C)=O` (stereo not given), the Potency [1] was “inactive”, the Potency [2] was “inactive” and the Potency [3] was “inactive”. The Potency [4] was “inactive”, the Potency [5] was “inactive” and the Potency [6] was “inactive”. The Potency [7] was “inactive” and the Potency [8] was “inactive”.
With `CC1CCC(C(C)CS)CC1S` (stereo not given) the Potency [1] was “inactive”, the Potency [2] was “inactive” and the Potency [3] was “inactive”. The Potency [4] was “inactive”, the Potency [5] was “inactive” and the Potency [6] was “inactive”. The Potency [8] was “inactive”.
With `C=C(C)C(=O)OCCC(F)(F)C(F)(F)C(F)(F)C(F)(F)C(F)(F)C(F)(F)F` the Potency [1] was “inactive”, the Potency [2] was “inactive” and the Potency [3] was “inactive”. For the same compound, the Potency [4] was “inactive”, the Potency [10] was “inactive” and the Potency [5] was “inactive”. The Potency [8] was “inactive”.
In the case of `COc1ccc(C(=O)NCc2ccc(OCCN(C)C)cc2)cc1OC`, the Potency [1] is reported as “inactive”, the Potency [2] is reported as “inactive” and the Potency [3] is reported as “inactive”. For the same compound, the Potency [4] was “inactive”, the Potency [5] was “inactive” and the Potency [7] was “inactive”.
With `COc1ccc2nc(S(=O)Cc3ncc(C)c(OC)c3C)[nH]c2c1` (stereo not given) the Potency [1] was 53.8 µM (active) and inactive, the Potency [2] was 31.3 µM (active) and inactive and the Potency [3] was “inactive”. For the same compound, the Potency [4] was “inactive”, the Potency [10] was “inactive” and the Potency [5] was “inactive”. The Potency [8] was “inactive”.
In the case of `O=C(C(=O)c1ccco1)c1ccco1`, the Potency [1] is reported as “inactive”, the Potency [2] is reported as “inactive” and the Potency [3] is reported as “inactive”. The Potency [10] was “inactive” and the Potency [5] was “inactive”.
In the case of `CC(CN(CCN(CC(C)OCCO)CC(C)OCCO)CC(C)OCCO)OCCO` (stereo not given), the Potency [1] is reported as “inactive”, the Potency [2] is reported as “inactive” and the Potency [3] is reported as “inactive”. For the same compound, the Potency [4] was “inactive”, the Potency [5] was “inactive” and the Potency [8] was “inactive”.
In the case of `CC(=O)C(=O)CC(C)C`, the Potency [1] is reported as “inactive”, the Potency [2] is reported as “inactive” and the Potency [3] is reported as “inactive”. For the same compound, the Potency [4] was “inactive”, the Potency [5] was “inactive” and the Potency [8] was “inactive”.
In the case of `CCCCCCCCCCCCCCCC(=O)OCC`, the Potency [1] is reported as “inactive”, the Potency [2] is reported as “inactive” and the Potency [3] is reported as “inactive”. For the same compound, the Potency [4] was “inactive”, the Potency [5] was “inactive” and the Potency [8] was “inactive”.
With `CC(C)(O)CCc1ccccc1` the Potency [1] was “inactive”, the Potency [2] was “inactive” and the Potency [3] was “inactive”. The Potency [4] was “inactive”, the Potency [5] was “inactive” and the Potency [8] was “inactive”.
